This note sets out measurements from PubChem BioAssay (EPA / NIEHS).

Molecules are shown by their SMILES. The source made the active and inactive calls. The calls were made as follows: active = hit-call score of the fitted dose curve at least 0.9, where 1 is the maximum; inactive = score below 0.9.

Test [1] is described as follows: ATG_GLI_CIS: Attagene CIS-FACTORIAL HepG2 Assay for human Zinc Finger Protein GLI1 (AID 2282945). The settings on record: HepG2, Attagene cis-factorial reporter mRNA, GLI element; actives raise or lower the signal. The essentials: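 HepG2 cells transiently transfected with cis-promoter multiplexed reporter units report endogenous transcription factor activity. After 24 h chemical exposure, reporter mRNA was quantified by RT-PCR, 6-FAM labelling, HpaI digestion and capillary electrophoresis, with bidirectional fitting against DMSO.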

Test [2] concerns the target Bile acid receptor (Homo sapiens) (UniProt Q96RI1). Kind of test: ATG_IR1_CIS: Attagene CIS-FACTORIAL HepG2 Assay for human Nuclear Receptor Subfamily 1 Group H Member 4 (NR1H4), IR1 submotif (AID 2282946). As to conditions: IR1 reporter transcription, actives raise or lower the signal. The procedure, abridged:
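Transient MRTU transfection, HepG2; 24 h dosing; RNA → RT-PCR → 6-FAM primer extension → HpaI digest → capillary electrophoresis fluorescence. Gain/loss of signal fitted relative to DMSO.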

Test [3] is described as follows: ATG_GRE_CIS: Attagene CIS-FACTORIAL HepG2 Assay for human Glucocorticoid Response Elements (GRE) (AID 2282947). As to conditions: HepG2 GRE cis-reporter, Attagene multiplex mRNA; actives raise or lower the signal. The procedure, abridged: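 HepG2 cells transiently transfected with multiple cis-promoter reporter units measure endogenous TF activity; 24 h compound exposure. Reporter mRNA quantified by RT-PCR, FAM labelling, HpaI digestion and capillary electrophoresis; bidirectional fit vs DMSO baseline.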

The nature of test [4]: ATG_ISRE_CIS: Attagene CIS-FACTORIAL HepG2 Assay for human Interferon Regulatory Factor 1 (IRF1) binding to an Interferon-Stimulated Response Element (ISRE) (AID 2282948). The settings on record: HepG2 ISRE cis-reporter (Attagene), mRNA transcription readout; actives raise or lower the signal. The procedure, abridged: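 HepG2 cells transiently transfected with multiplexed cis-promoter reporter units; after 24 h compound exposure, reporter mRNA quantified by RT-PCR, FAM labelling, HpaI digestion and capillary electrophoresis. Bidirectional fit versus DMSO baseline.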

A short description of test [5]: ATG_M_32_CIS: Attagene CIS-FACTORIAL HepG2 Assay for M32 Transcription Factor (Internal Marker) (AID 2282949).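 Also: background control marker of the multiplexed CIS panel rather than a real target.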 The settings on record: HepG2 Attagene cis-factorial M32 reporter, mRNA; actives raise or lower the signal. The essentials: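 Following 24 h chemical exposure of HepG2 cells transiently expressing cis-promoter reporter constructs, reporter transcript levels were determined by RT-PCR with fluorescent labelling and capillary electrophoresis, then fitted bidirectionally against DMSO.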

Test [6] in a line: ATG_M_06_CIS: Attagene CIS-FACTORIAL HepG2 Assay for M06 Transcription Factor (Internal Marker) (AID 2282950). The settings on record: HepG2 Attagene CIS-FACTORIAL M06 internal marker reporter; actives raise or lower the signal. The procedure, abridged:
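HepG2 liver cells, 24 h exposure. Reporter transcripts from transfected cis-element constructs quantified by RT-PCR/capillary electrophoresis fluorescence. Bidirectional curve fit against DMSO.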

Test [7] addresses Hypoxia-inducible factor 1-alpha (Homo sapiens) (UniProt Q16665). The test can be described thus: ATG_HIF1a_CIS: Attagene CIS-FACTORIAL HepG2 Assay for human Hypoxia Inducible Factor 1 (HIF1A) (AID 2282951). The settings on record: HepG2 Attagene cis-factorial HIF1a reporter transcription; actives raise or lower the signal. The essentials: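 Measures endogenous transcription-factor activity through cis-regulated reporter mRNA in HepG2. Cells dosed 24 h; transcripts quantified by RT-PCR with 6-FAM-labelled products separated by capillary electrophoresis; DMSO serves as negative control.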

For test [8], the target named is Hepatocyte nuclear factor 6 (Homo sapiens) (UniProt Q9UBC0). Kind of test: ATG_HNF6_CIS: Attagene CIS-FACTORIAL HepG2 Assay for human Hepatocyte Nuclear Factor 6 (HNF6) (AID 2282952). The settings on record: HepG2 Attagene cis-factorial HNF6 reporter transcription; actives raise or lower the signal. The essentials: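 HepG2 cells transiently transfected with cis-element-driven multiplexed reporter units measuring endogenous transcription factor activity. After 24 h exposure, reporter mRNA quantified by RT-PCR, FAM-labelled fragments and capillary electrophoresis; bidirectional fitting versus DMSO.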
Chain of Hepatocyte nuclear factor 6 (Homo sapiens) (Q9UBC0 whole entry, looked up, the tested form may be a part): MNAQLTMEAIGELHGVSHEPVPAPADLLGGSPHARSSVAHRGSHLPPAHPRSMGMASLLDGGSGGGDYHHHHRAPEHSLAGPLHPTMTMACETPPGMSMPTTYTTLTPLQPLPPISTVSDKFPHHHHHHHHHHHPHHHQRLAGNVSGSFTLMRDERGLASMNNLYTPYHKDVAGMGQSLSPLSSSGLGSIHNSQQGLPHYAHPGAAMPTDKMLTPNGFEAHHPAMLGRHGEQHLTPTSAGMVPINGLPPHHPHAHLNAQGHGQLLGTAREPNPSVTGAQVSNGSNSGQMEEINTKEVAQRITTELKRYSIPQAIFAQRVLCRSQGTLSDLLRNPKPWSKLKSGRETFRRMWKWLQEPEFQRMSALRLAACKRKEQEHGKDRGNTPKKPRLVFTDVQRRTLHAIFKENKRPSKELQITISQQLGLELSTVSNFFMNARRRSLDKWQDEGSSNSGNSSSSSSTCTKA

For test [9], the target named is Heat shock factor protein 1 (Homo sapiens) (UniProt Q00613). The test can be described thus: ATG_HSE_CIS: Attagene CIS-FACTORIAL HepG2 Assay for human Heat Shock Transcription Factor 1 (HSE) (AID 2282953). The settings on record: HepG2 HSE cis-reporter, Attagene RNA transcription; actives raise or lower the signal. The essentials:
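Endogenous transcription factor activity captured via cis-promoter reporter units transfected into HepG2; treatment lasted 24 h. Fluorescence intensity of reporter fragments analysed with bidirectional curve fitting, DMSO baseline.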

Test [10] can be described thus: ATG_MRE_CIS: Attagene CIS-FACTORIAL HepG2 Assay for human Metal Responsive Element (MRE) (AID 2282954). The settings on record: HepG2 MRE cis-reporter transcription, Attagene multiplex; actives raise or lower the signal. The procedure, abridged: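 HepG2 cells transiently transfected with multiple cis-element reporter units measure endogenous MTF1-driven transcription. After 24 h compound exposure, reporter mRNA is quantified by RT-PCR with 6-FAM labelling, HpaI digestion and capillary electrophoresis; bidirectional fits versus DMSO.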

A short description of test [11]: ATG_PBREM_CIS: Attagene CIS-FACTORIAL HepG2 Assay for human Phenobarbital-responsive Enhancer Module (PBREM) (AID 2282955). As to conditions: HepG2 PBREM cis-reporter, Attagene multiplexed transcription; actives raise or lower the signal. The procedure, abridged: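 Fluorescence of labelled reporter cDNA fragments, resolved by capillary electrophoresis, gives mRNA induction in transfected HepG2 cells treated for 24 h; DMSO serves as negative control and baseline.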

The target of test [12] is Paired box protein Pax-6 (Homo sapiens) (UniProt P26367). Kind of test: ATG_Pax6_CIS: Attagene CIS-FACTORIAL HepG2 Assay for human Paired Box 6 (PAX6) (AID 2282956). As to conditions: HepG2 CIS-FACTORIAL PAX6 reporter transcription, RNA readout; actives raise or lower the signal. The essentials: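 HepG2 cells transiently transfected with multiplexed cis-promoter reporter units (endogenous TF activity) were dosed for 24 h. Reporter mRNA was quantified by RT-PCR, 6-FAM labeling, HpaI digestion and capillary electrophoresis; bidirectional fitting versus DMSO baseline.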
Chain of Paired box protein Pax-6 (Homo sapiens) (P26367 whole entry, looked up): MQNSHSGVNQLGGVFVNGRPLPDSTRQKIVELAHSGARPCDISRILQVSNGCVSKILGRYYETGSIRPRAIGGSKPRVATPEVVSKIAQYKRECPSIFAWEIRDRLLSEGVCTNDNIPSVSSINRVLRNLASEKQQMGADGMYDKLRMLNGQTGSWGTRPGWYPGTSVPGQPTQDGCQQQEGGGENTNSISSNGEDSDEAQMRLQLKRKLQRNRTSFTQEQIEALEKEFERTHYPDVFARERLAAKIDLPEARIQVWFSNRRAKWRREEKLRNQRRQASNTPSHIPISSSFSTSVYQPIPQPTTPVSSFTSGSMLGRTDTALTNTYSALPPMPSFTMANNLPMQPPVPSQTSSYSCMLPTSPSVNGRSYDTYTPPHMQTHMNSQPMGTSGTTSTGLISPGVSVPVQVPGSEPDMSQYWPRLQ

A short description of test [13]: ATG_PXRE_CIS: Attagene CIS-FACTORIAL HepG2 Assay for human Pregnane X Receptor Element (PXRE) (AID 2282957). As to conditions: HepG2 Attagene CIS-FACTORIAL PXRE reporter, mRNA; actives raise or lower the signal. The procedure, abridged: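 HepG2 cells transiently transfected with cis-element-driven multiplexed reporter units; after 24 h chemical exposure, reporter mRNA measured by RT-PCR, 6-FAM labelling, HpaI digestion and capillary electrophoresis. Bidirectional fitting relative to DMSO.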

The nature of test [14]: ATG_PPRE_CIS: Attagene CIS-FACTORIAL HepG2 Assay for human Peroxisome Proliferator-activated Response Element (PPRE) (AID 2282958). As to conditions: HepG2 PPRE cis-element reporter, Attagene transcription factor profiling; actives raise or lower the signal. The procedure, abridged: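 Cells are first transfected transiently with the multiplexed reporter library, then dosed for 24 h. Total RNA is reverse-transcribed, amplified, fluorescently end-labeled and HpaI-cut before capillary electrophoresis; activity is fitted bidirectionally against DMSO controls.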

A short description of test [15]: ATG_RORE_CIS: Attagene CIS-FACTORIAL HepG2 Assay for human RAR-related Orphan Receptor Element (RORE) (AID 2282959). The settings on record: HepG2 Attagene cis-factorial RORE reporter, mRNA; actives raise or lower the signal. The procedure, abridged:
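Cells were HepG2 carrying transfected cis-regulated reporter constructs, dosed for 24 hours. Total RNA was reverse-transcribed and reporter cDNA amplified, fluorescently labeled and sized by capillary electrophoresis. Activity was fitted bidirectionally relative to DMSO.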

Test [16] in a line: ATG_Sox_CIS: Attagene CIS-FACTORIAL HepG2 Assay for human SRY-box transcription factor (SOX) (AID 2282960). As to conditions: HepG2 Attagene cis-factorial SOX reporter, mRNA; actives raise or lower the signal. The procedure, abridged: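 Transient MRTU transfection of HepG2; 24 h compound incubation; TriZol RNA, oligo(dT) RT, PCR, 6-FAM primer extension, HpaI cut, CE. Bidirectional fit, DMSO = baseline.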

For test [17], the target named is Transcription factor Sp1 (Homo sapiens) (UniProt P08047). The test can be described thus: ATG_Sp1_CIS: Attagene CIS-FACTORIAL HepG2 Assay for human Specificity Protein 1 (Sp1) (AID 2282961). The settings on record: HepG2 Sp1 cis-reporter transcription, actives raise or lower the signal. The essentials:
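Endogenous Sp1 activity was gauged in human liver HepG2 cells bearing transfected reporter units under a cis-regulating promoter. After 24 h dosing, reporter mRNA was quantified by RT-PCR with capillary electrophoresis, and activity fitted bidirectionally versus DMSO.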

Test [18] can be described thus: ATG_SREBP_CIS: Attagene CIS-FACTORIAL HepG2 Assay for human Sterol Regulatory Element Binding (SREBP) (AID 2282962). The settings on record: HepG2 Attagene cis-factorial SREBP reporter, mRNA; actives raise or lower the signal. The procedure, abridged:
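HepG2 cells transiently transfected with multiplexed cis-element reporter units report endogenous transcription factor activity. After 24 h of chemical exposure, reporter mRNA was quantified by RT-PCR, 6-FAM labelling, HpaI digestion and capillary electrophoresis; bidirectional fits used DMSO as baseline.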

Test [19] deals with Signal transducer and activator of transcription 3 (Homo sapiens) (UniProt P40763). Kind of test: ATG_STAT3_CIS: Attagene CIS-FACTORIAL HepG2 Assay for human Signal Transducer and Activator of Transcription 3 (STAT3) (AID 2282963). As to conditions: HepG2, Attagene cis-factorial STAT3 reporter transcription; actives raise or lower the signal. The essentials: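 HepG2 cells transiently transfected with cis-element-driven multiple reporter transcription units; after 24 h chemical exposure, reporter mRNA measured by RT-PCR, 6-FAM primer-extension labelling, HpaI digestion and capillary electrophoresis. Bidirectional fitting versus DMSO baseline.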
Chain of Signal transducer and activator of transcription 3 (Homo sapiens) (P40763 whole entry, looked up): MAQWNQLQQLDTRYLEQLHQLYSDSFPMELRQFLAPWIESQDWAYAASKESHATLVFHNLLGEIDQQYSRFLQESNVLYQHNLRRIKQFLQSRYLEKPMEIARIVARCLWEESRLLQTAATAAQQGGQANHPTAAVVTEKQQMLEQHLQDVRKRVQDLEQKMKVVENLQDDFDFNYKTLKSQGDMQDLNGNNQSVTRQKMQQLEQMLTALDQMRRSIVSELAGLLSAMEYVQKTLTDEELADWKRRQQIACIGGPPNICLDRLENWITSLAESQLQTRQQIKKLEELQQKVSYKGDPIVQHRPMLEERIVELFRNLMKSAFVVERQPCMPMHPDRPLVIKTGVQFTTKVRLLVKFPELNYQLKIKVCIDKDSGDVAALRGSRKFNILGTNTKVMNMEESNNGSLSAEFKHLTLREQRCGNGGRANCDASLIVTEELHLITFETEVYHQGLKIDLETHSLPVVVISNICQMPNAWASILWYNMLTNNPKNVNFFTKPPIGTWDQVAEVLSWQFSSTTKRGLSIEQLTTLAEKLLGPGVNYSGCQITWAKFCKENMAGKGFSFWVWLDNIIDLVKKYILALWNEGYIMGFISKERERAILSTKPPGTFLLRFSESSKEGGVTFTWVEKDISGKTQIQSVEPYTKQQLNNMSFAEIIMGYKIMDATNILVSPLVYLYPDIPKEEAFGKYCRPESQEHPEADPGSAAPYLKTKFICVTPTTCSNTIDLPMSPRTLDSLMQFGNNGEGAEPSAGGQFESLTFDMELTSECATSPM

Test [20] is described as follows: ATG_TA_CIS: Attagene CIS-FACTORIAL HepG2 Assay for human TA Basal Promoter (AID 2282964). The settings on record: HepG2 Attagene CIS-factorial TA basal promoter reporter; actives raise or lower the signal. The essentials: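 Fluorescence from labelled RT-PCR reporter fragments, separated by capillary electrophoresis, gives the signal. Cells: HepG2 transiently carrying multiple reporter units, 24 h chemical dosing. Gain or loss relative to DMSO.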

Chain of Bile acid receptor (Homo sapiens) (Q96RI1 whole entry, looked up): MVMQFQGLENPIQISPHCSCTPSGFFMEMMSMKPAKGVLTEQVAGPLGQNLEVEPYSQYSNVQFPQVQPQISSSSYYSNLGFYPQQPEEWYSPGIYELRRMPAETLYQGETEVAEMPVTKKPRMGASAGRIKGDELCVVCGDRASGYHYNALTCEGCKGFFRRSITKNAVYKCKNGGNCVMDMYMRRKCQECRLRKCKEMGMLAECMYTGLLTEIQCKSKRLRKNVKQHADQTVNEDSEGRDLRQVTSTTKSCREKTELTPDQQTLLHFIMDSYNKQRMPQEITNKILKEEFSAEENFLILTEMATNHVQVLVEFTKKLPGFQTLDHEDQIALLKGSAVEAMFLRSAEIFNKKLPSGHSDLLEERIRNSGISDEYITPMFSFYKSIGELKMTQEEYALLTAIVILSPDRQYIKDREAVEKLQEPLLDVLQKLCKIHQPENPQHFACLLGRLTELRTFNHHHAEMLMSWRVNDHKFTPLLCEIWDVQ
Chain of Heat shock factor protein 1 (Homo sapiens) (Q00613 whole entry, looked up, the tested form may be a part): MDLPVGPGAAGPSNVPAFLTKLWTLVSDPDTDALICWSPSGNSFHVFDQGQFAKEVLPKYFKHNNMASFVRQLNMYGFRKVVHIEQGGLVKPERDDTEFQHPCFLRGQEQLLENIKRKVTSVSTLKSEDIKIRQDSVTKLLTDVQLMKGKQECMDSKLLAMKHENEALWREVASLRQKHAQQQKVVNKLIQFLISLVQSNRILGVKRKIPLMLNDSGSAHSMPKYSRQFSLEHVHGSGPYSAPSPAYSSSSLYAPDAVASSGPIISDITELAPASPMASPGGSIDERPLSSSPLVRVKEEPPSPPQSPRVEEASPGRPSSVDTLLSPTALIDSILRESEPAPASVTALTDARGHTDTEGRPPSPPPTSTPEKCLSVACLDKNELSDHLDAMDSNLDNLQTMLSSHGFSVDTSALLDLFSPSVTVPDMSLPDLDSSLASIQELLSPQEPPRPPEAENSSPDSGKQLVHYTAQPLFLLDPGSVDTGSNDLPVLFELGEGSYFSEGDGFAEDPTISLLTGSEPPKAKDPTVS
Chain of Hypoxia-inducible factor 1-alpha (Homo sapiens) (Q16665 whole entry, looked up): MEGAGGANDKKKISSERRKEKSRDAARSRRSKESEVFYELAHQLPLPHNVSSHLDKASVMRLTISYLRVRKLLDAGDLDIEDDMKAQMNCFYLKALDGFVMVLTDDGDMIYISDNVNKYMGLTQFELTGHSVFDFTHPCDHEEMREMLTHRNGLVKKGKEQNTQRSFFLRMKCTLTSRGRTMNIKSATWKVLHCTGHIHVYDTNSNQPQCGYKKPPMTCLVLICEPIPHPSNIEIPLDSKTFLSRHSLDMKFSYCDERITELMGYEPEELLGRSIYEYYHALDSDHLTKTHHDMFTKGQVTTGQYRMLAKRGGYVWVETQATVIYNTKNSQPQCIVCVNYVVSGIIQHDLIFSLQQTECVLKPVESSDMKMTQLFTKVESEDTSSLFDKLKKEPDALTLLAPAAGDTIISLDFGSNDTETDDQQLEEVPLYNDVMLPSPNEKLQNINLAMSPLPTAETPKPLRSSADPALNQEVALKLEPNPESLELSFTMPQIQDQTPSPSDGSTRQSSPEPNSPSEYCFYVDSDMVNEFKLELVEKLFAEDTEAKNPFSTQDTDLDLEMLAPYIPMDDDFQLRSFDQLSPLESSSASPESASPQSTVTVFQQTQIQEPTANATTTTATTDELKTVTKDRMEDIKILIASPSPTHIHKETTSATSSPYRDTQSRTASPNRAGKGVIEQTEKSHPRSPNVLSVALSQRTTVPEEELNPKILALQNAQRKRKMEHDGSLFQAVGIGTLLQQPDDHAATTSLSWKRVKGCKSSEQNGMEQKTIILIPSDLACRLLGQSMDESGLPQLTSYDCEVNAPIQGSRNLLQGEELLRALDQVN
Chain of Transcription factor Sp1 (Homo sapiens) (P08047 whole entry, looked up): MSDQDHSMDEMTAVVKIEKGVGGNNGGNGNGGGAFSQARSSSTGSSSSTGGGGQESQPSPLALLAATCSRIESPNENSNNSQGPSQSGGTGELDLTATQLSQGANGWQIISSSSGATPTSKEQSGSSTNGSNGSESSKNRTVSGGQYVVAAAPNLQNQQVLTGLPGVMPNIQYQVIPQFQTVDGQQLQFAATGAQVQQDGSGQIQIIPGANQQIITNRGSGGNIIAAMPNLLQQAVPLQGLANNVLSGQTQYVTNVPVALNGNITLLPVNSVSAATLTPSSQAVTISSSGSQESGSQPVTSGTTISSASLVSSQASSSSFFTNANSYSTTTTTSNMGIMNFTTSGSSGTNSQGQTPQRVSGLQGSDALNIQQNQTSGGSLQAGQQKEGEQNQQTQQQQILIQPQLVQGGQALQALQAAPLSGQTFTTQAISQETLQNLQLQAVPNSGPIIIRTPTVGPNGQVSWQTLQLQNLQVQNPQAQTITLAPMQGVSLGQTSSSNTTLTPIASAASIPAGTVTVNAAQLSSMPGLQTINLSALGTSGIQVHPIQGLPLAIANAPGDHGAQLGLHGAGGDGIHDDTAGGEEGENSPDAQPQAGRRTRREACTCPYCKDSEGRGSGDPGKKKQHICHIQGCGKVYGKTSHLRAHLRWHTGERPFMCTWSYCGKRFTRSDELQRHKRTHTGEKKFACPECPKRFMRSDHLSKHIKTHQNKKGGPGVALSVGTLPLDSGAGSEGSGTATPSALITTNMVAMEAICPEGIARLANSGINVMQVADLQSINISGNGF

Consider `FC(F)(Br)C(F)(F)C(F)(F)C(F)(F)C(F)(F)C(F)(F)Br`, for which the compound was called inactive in test [1], in test [2], in test [3], in [4], in test [5] and in test [6]. Further, the outcome in [7], in test [8], in test [9], in test [10], in test [11] and in test [12] was inactive. The outcome in test [13], in test [14], in test [15], in test [16], in test [17] and in test [18] was inactive. In addition, the call in test [19] and in [20] was inactive.

`O=C(O)C=C(C(F)(F)F)C(F)(F)F`: the compound was called inactive in test [1], in test [2], in test [3], in test [4], in [5] and in test [6]. Besides, the outcome in test [7], in test [8], in test [9], in test [10], in test [11] and in [12] was inactive. Moreover, the compound was classed as inactive in test [13], in [14], in [15], in [16], in [17] and in test [18]. Moreover, the compound was called inactive in test [19] and in test [20].

Regarding `c1ccc(B(c2ccccc2)c2ccccc2)cc1`, the result in test [1], in [2], in test [3], in [4], in test [5] and in test [6] was inactive. The compound was classed as inactive in test [8], in test [9], in [11], in [12], in [14] and in test [16]. Moreover, the compound was classed as inactive in [17], in test [18], in test [19] and in test [20]. Moreover, the AC50 in test [7] is 58.4 µM (active); in test [10], 51.6 µM (active); in [13], 5.22 µM (active); in test [15], 71.5 µM (active).

Regarding `CO[Si](OC)(c1ccccc1)c1ccccc1`, the compound was classed as inactive in test [1], in [2], in [3], in [4], in test [5] and in test [6]. In addition, the result in test [7], in [8], in test [9], in [10], in test [11] and in [12] was inactive. Also, the result in test [14], in test [15], in test [16], in test [17], in test [18] and in test [19] was inactive. Further, the compound was called inactive in [20]. The AC50 in test [13] is 18.1 µM (active).

With `CCCCC(CC)COP(=O)(O)OCC(CC)CCCC` (stereo not given), the call in test [1], in test [2], in [3], in test [4], in test [5] and in test [6] was inactive. Besides, the outcome in [7], in test [8], in test [9], in test [10], in [11] and in test [12] was inactive. In addition, the compound was called inactive in test [15], in test [16], in test [17], in [18], in test [19] and in test [20]. In addition, the AC50 was 9.1 µM (active) in test [13] and 5.45 µM (active) in test [14].

Turning to `C=CC/C=C/C/C=C/C/C=C/C`, the call in test [1], in test [2], in [3], in test [4], in test [5] and in [6] was inactive. Also, the outcome in test [7], in test [8], in test [9], in [10], in test [11] and in test [12] was inactive. Further, the result in test [13], in [14], in test [15], in test [16], in [17] and in [18] was inactive. Moreover, the outcome in test [19] and in test [20] was inactive.
